Only some compounds are listed: those with a hit (about 18% of all), similar ones and a draw of the others.
PLK1 PBD block: qHTS for Inhibitors of PLK1-PDB (polo-like kinase 1 - polo-box domain): Primary Screen. Serine/threonine-protein kinase PLK1 (Homo sapiens), P53350. 2.8% of 360,000 active. Plk1 PBD binding of FITC phosphopeptide, fluorescence polarization. Potency, µM, without a hit: max response, negative = inhibition, actives largely listed as inhibitors; note: series mostly up to about 57 µM; nearly all actives have a fitted effect of over 65% in size
VDR inh: Inhibitors of the vitamin D receptor (VDR): qHTS; Vitamin D3 receptor (Homo sapiens), P11473; VDR-SRC2-3 peptide fluorescence polarization, 2 h; Potency, µM, without a hit: max response, negative = inhibition, hits mostly inhibitors; 0.93% of 400,000 active
Target sequence (P11473 whole entry, looked up): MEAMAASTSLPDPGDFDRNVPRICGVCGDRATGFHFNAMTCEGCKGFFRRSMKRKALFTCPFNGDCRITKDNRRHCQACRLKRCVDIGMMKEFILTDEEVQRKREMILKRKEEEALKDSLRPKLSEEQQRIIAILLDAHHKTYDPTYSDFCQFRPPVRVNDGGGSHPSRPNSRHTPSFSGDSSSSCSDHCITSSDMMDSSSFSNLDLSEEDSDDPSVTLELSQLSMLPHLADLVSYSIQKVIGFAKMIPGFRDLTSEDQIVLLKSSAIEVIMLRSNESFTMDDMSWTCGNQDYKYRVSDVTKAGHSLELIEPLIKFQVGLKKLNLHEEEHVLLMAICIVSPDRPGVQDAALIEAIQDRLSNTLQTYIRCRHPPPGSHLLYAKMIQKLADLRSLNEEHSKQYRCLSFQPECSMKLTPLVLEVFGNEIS
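Compounds are added to VDR with labelled SRC2-3 coactivator peptide and held 2 h at room temperature. Inhibition of the VDR–peptide interaction is then read as a change in fluorescence polarization.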
TDP1 cell CPT: qHTS for Inhibitors of human tyrosyl-DNA phosphodiesterase 1 (TDP1): qHTS in cells in presence of CPT. chicken DT40 Tdp1-/-;hTDP1 cells + 20 nM CPT, ATP luminescence, 48 h. Potency, µM (highest dose often 46.2 µM), for inactives: at the top dose activity change, negative = growth inhibition, usual class: inhibitors. 12% of 420,000 active. AID 686979, 2013; note: nearly all actives have a fitted effect of over 55% in size
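Cell growth measured by CellTiter-Glo luminescence after a minimum 48 h, 37 C compound exposure with 20 nM CPT in Tdp1-knockout DT40 cells stably expressing hTDP1, seeded 400/well; qHTS titration format.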
DT40 TDP1 no CPT: qHTS for Inhibitors of human tyrosyl-DNA phosphodiesterase 1 (TDP1): qHTS in cells in absence of CPT | Potency, µM (series often up to 46.2 µM), for the others: at the top dose activity change, negative = growth inhibition, most hits filed as inhibitors | 15% of 420,000 active | AID 686978, 2013 | DT40 Tdp1-/- hTDP1 cells, no CPT, ATP luminescence, 48 h; note: nearly all actives have a fitted effect of over 55% in size
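Growth kinetics read by CellTiter-Glo luminescence after ≥48 hr at 37 °C. Cells: DT40 Tdp1-/- stably carrying human TDP1, 400 per well, compound exposure in the absence of CPT (DMSO vehicle).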
KAT2A inh: qHTS Assay for Inhibitors of GCN5L2; Histone acetyltransferase KAT2A (Homo sapiens), Q92830; GCN5L2 HAT assay, ThioGlo1 CoA-SH fluorescence; Potency, µM (series often up to 58.9 µM), without a hit: at the top dose activity change, negative = inhibition, most hits filed as inhibitors; 0.21% of 390,000 active
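GCN5L2 (20nM final) in 50mM HEPES, 0.1mM EDTA pH 7.5, 0.01% Tween-20 was preincubated 15 min at room temperature with compound, then given ThioGlo1 (50uM), H3(1-25) peptide (75uM) and acetyl-CoA (70uM); CoA-thiol fluorescence (Ex340/Em540) was read at 0 and 20 min.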
TDP1 block: qHTS Assay for Inhibitors of Tyrosyl-DNA Phosphodiesterase (TDP1); AID 485290, 2010; recombinant TDP1, AlphaScreen DNA substrate cleavage; 0.28% of 350,000 active; Potency, µM (doses to about 130 µM), without a hit: at the top dose activity change, negative = inhibition, hits mostly inhibitors; Tyrosyl-DNA phosphodiesterase 1 (Homo sapiens), Q9NUW8; note: nearly all actives have a fitted effect of over 40% in size
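AlphaScreen read-out: signal falls as enzyme removes the 3' tyrosine-FITC from a 5'-biotinylated DNA oligo (15 nM, 5 min, RT). Enzyme was E. coli-made recombinant Tdp1 at 1 nM, exposed to compound for 15 min beforehand; beads 10 ug/ml, 10 min.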
Numbers without * were called inactive; [ ] = dose if it differs, or a comment. Calls come from the whole dose curve; as a rule, active = well fitted curve in the direction sought with a large enough effect; inconclusive = small, poorly fitted or top-dose-only effect, or another doubt; inactive = no such curve, though single readings can be large; an effect the other way counts as inactive or inconclusive. % is set by controls: 0 for no effect and ±100 for the full control effect; potency is the fitted concentration of half-maximal effect.

How did CCCCN(Cc1ccco1)S(=O)(=O)c1ccc(-c2ccc(=O)[nH]n2)s1 do in these assays?
PLK1 PBD block: 24µM*; VDR inh: -16%; TDP1 cell CPT: inconclusive; DT40 TDP1 no CPT: inconclusive; KAT2A inh: -15%; TDP1 block: 4%

Results for S=C(NCCc1ccccc1)NC1CCC(NC(=S)NCCc2ccccc2)CC1 (stereo not given) ?
PLK1 PBD block: 0%; VDR inh: -10%; TDP1 cell CPT: 3%; DT40 TDP1 no CPT: 12%; KAT2A inh: 2%; TDP1 block: 2%

What do the screens show for `Nc1ccc(N2CCN(C(=O)c3ccco3)CC2)cc1`?
PLK1 PBD block: -3%; VDR inh: -6%; TDP1 cell CPT: 16µM*; DT40 TDP1 no CPT: 18µM*; KAT2A inh: -2%; TDP1 block: 7%

Results for CSc1ccc(Cn2c(C)c(C(=O)NCc3ccc4c(c3)OCO4)sc2=O)cc1 ?
PLK1 PBD block: -6%; TDP1 cell CPT: inconclusive; DT40 TDP1 no CPT: 15µM*

Results for CCCNC(=O)COc1coc(CN2CCN(c3ccccc3OC)CC2)cc1=O ?
PLK1 PBD block: 0%; VDR inh: 9%; TDP1 cell CPT: 3%; DT40 TDP1 no CPT: -1%; KAT2A inh: -36%; TDP1 block: 3%

What do the screens show for `COCC(=O)Oc1c(Sc2ccccc2[N+](=O)[O-])c(C)nn1C(C)(C)C`?
PLK1 PBD block: 12µM*; VDR inh: -22%; TDP1 cell CPT: -1%; DT40 TDP1 no CPT: inconclusive; KAT2A inh: -19%; TDP1 block: 8%

How did COCc1c(C(=O)N2CCCCC2c2cccnc2)cnn1-c1ncc2c(n1)-c1ccccc1CCC2 (stereo not given) do in these assays?
TDP1 cell CPT: -12%[9.04 µM]; DT40 TDP1 no CPT: inconclusive

Results for CN1C(C(=O)NCCc2cccs2)CC2Cn3c(nc4cc(Cl)c(Cl)cc43)C21 (stereo not given) ?
PLK1 PBD block: -5%; VDR inh: -6%; TDP1 cell CPT: inconclusive; DT40 TDP1 no CPT: inconclusive; KAT2A inh: 16%; TDP1 block: 2%

How did O=C1Nc2ccc(S(=O)(=O)N(CCO)CCO)c3cccc1c23 do in these assays?
PLK1 PBD block: 21µM*; VDR inh: -30%; TDP1 cell CPT: -14%; DT40 TDP1 no CPT: -2%; KAT2A inh: -4%; TDP1 block: 1%

What do the screens show for `COc1cccc(C(=O)CN2C3=NCCCN3c3ccccc32)c1`?
PLK1 PBD block: -7%; VDR inh: -6%; TDP1 cell CPT: 21µM*; DT40 TDP1 no CPT: 21µM*; KAT2A inh: -2%; TDP1 block: 0%

How did O=C(NCc1ccncc1)c1cnn(-c2nccc(-c3cccs3)n2)c1C1CC1 do in these assays?
TDP1 cell CPT: -7%[9.04 µM]; DT40 TDP1 no CPT: -11%

How did COc1ccc(-n2c(COc3ccccc3)n[nH]c2=S)cc1 do in these assays?
PLK1 PBD block: 6%; VDR inh: 0%; TDP1 cell CPT: 1%; DT40 TDP1 no CPT: -2%; KAT2A inh: -8%

What do the screens show for `Cc1ccc(C)c(NC(=S)NC(NC(=O)Cc2ccccc2)C(Cl)(Cl)Cl)c1` (stereo not given)?
PLK1 PBD block: inconclusive; VDR inh: -22%; TDP1 cell CPT: -2%; DT40 TDP1 no CPT: -22%; KAT2A inh: -5%; TDP1 block: 2%

How did CC=CCn1c(SCc2ccccc2)nc2c1c(=O)[nH]c(=O)n2C do in these assays?
PLK1 PBD block: 27µM*; TDP1 cell CPT: inconclusive; DT40 TDP1 no CPT: inconclusive

Results for S=C(NCC1(c2ccccc2)CCCC1)Nc1ccccc1 ?
PLK1 PBD block: 3%; VDR inh: -12%; TDP1 cell CPT: 21µM*; DT40 TDP1 no CPT: 12µM*; KAT2A inh: 4%

What do the screens show for `Cc1c(C(=O)Nc2ccc(F)c(Cl)c2)sc2nc3n(c(=O)c12)CCC3`?
VDR inh: 9%; TDP1 cell CPT: inconclusive; DT40 TDP1 no CPT: inconclusive; KAT2A inh: -8%; TDP1 block: -14%

What do the screens show for `CCCn1c2ccccc2c2cnn(CC(=O)N(Cc3ccccc3)C(C)C)c(=O)c21`?
VDR inh: 1%; TDP1 cell CPT: 23µM*; DT40 TDP1 no CPT: 18µM*; KAT2A inh: -9%; TDP1 block: 1%

How did CCN1CCN(C(c2cccs2)C(C)NS(=O)(=O)c2ccc(C)cc2)CC1 (stereo not given) do in these assays?
PLK1 PBD block: -3%; VDR inh: -7%; TDP1 cell CPT: -20%; DT40 TDP1 no CPT: inconclusive; KAT2A inh: -3%; TDP1 block: -1%

What do the screens show for `Cn1c(=O)c(C(=O)NC2CCCCCCC2)c(O)c2ccccc21`?
PLK1 PBD block: -4%; VDR inh: 14%; TDP1 cell CPT: 21µM*; DT40 TDP1 no CPT: 21µM*; KAT2A inh: -1%; TDP1 block: 0%

What do the screens show for `CCN(CC)CCOC(=O)c1ccc(N/C=C(/C#N)c2nc(-c3cc4ccccc4oc3=O)cs2)cc1`?
PLK1 PBD block: 3%; VDR inh: 23%; TDP1 cell CPT: 1.2µM*; DT40 TDP1 no CPT: 2.3µM*; KAT2A inh: -3%

What do the screens show for `Cc1cccc(-c2nc(CCNC(=O)Cc3ccc(F)cc3)cs2)c1`?
VDR inh: 9%; TDP1 cell CPT: inconclusive; DT40 TDP1 no CPT: 23µM*; KAT2A inh: 13%; TDP1 block: 0%

Results for COc1cc(C(=O)NC2CC2)cc(OC)c1OC ?
PLK1 PBD block: -12%; TDP1 cell CPT: -11%; DT40 TDP1 no CPT: -5%

Results for O=C(O)c1ccc(COc2ccc([N+](=O)[O-])cc2)o1 ?
PLK1 PBD block: 5%; VDR inh: -9%; TDP1 cell CPT: 15%; DT40 TDP1 no CPT: -1%; KAT2A inh: 3%

What do the screens show for `O=S(=O)(Nc1nc2ccccc2nc1NCc1ccco1)c1ccc(Cl)cc1`?
PLK1 PBD block: inconclusive; VDR inh: -1%; TDP1 cell CPT: inconclusive; DT40 TDP1 no CPT: inconclusive; KAT2A inh: 2%; TDP1 block: 2%

How did Cc1cccc(C)c1NC(=O)c1ccc2c(c1)N(Cc1cccc(Cl)c1)C(=O)c1ccccc1S2=O (stereo not given) do in these assays?
VDR inh: -8%; KAT2A inh: -10%; TDP1 block: -4%
